Assay outcomes: PubChem BioAssay, several laboratories
Only some compounds are listed: those with a hit (about 3.1% of all), similar ones and a draw of the others.
Mac1 fbg enh: enhancers of human CD11b/CD18 binding to fibrinogen; P05107+P11215; K562 CD11b/CD18 adhesion to fibrinogen, ATPlite luminescence; activation, % at 10 µM; 0.07% of 93,000 active;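 active means 10 µM primary screen giving 50% or more activity, confirmed by 40% or more on retest at that dose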
ERb coact inh: blocks coactivator binding to human estrogen receptor beta. Q92731. TR-FRET ER-beta LBD / SRC1-Cy5 peptide binding; receptor agonist-loaded with 1 µM estradiol. inhibition, % at 25.6 µM. 1.3% of 86,000 active. AID 633;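 active means compounds whose percent inhibition of the receptor-coactivator binding signal exceeds about 50% in the single-dose screen, limit read from the data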;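 further: 0% = receptor plus peptide wells without compound and 100% = peptide-only wells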
Mac1 fbg inh: inhibitors of human CD11b/CD18 binding to fibrinogen; P05107+P11215; K562 CD11b/CD18 adhesion to fibrinogen, ATPlite luminescence; Mn2+ added to activate the integrin; inhibition, % at 10 µM; 0.54% of 93,000 active;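 active means primary inhibition of 50% or more at 10 µM, then 40% or more on retest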
ERa SRC1 inh: blocks coactivator binding to human estrogen receptor alpha | AID 629 | inhibition, % at 25.6 µM | P03372 | TR-FRET ER-alpha LBD / SRC-1 peptide, estradiol-bound | 1.7% of 86,000 active; in the data active means inhibition above about 50%;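 further: 0% = receptor plus peptide control and 100% = peptide only without receptor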
ERa SRC1 pot: ER-alpha (human) coactivator binding potentiation; P03372; TR-FRET ERalpha-LBD/SRC-Cy5 coactivator binding, 2 h; 100 = basal binding, no effect; coactivator binding (% of control), % at 25.6 µM; 1.3% of 86,000 active; AID 639; in the data active means activity above about 200%;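 further: binding measured in presence of low estradiol as agonist stimulus; 0% = peptide alone without receptor and 100% = receptor with peptide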
Starred values were filed as active, the others as inactive; · = not tested or not shown; [ ] = dose if it differs, or a comment.

SMILES	Mac1 fbg enh	ERb coact inh	Mac1 fbg inh	ERa SRC1 inh	ERa SRC1 pot
Cc1nc2c(cnn2-c2ccccc2Cl)c(=O)n1-c1ccc(C(C)C)cc1	1	0	-33	12	107
CC(=O)c1cc(C#N)c(SCc2ccc(F)cc2)nc1C	-4	4	4	-7	140
CC1(C)CC(=O)c2c(oc3cc(O)c(O)cc23)C1	0	58*[fluorescence artefact?]	-15	27	71
CN(C)S(=O)(=O)N1CCN(CC(O)COc2ccc3cc(Br)ccc3c2)CC1 (centres undefined)	-3	-6	5	0	119
COCCNC(=O)C(c1ccc(C)o1)N(C(=O)c1snc(C(N)=O)c1N)c1cc(C)cc(C)c1 (centres undefined)	2	99*[fluorescence artefact?]	5	4	96
COc1ccc(-c2cc(C(=O)Nc3cc(C)nn3-c3ccccc3)no2)cc1	-4	8	-1	35	49
NS(=O)(=O)c1cc2c(cc1Cl)NC=NS2(=O)=O	·	94*[fluorescence artefact?]	·	7	96
O=C(COC(=O)c1ccccc1)NCc1ccco1	0	60*	13	76*[fluorescence artefact?]	88
Cc1ccc(S(=O)(=O)N=S(CC2CC2(Cl)Cl)CC2CC2(Cl)Cl)cc1 (centres undefined)	-3	-2	-4	-4	101
CC1(C)Oc2ccc3ccc(=O)oc3c2/C(=C/NCCN/C=C2\C(=O)C(C)(C)Oc3ccc4ccc(=O)oc4c32)C1=O	-2	-3	-3	5	93
N#CCCN1CCn2c1nc1ccccc12	-1	-9	-16	-10	200*
CC(C)CCNC(=O)COc1ccc2c3c(c(=O)oc2c1)CCC3	-3	29	-2	48	352*
COC(=O)c1c(C(=O)OC)c2cc(C(=O)c3ccccc3)ccn2c1Cl	·	-12	·	-18	109
Cc1cc2oc(=O)cc(CN3CCCc4ccccc43)c2cc1C	-3	8	-34	6	231*[fluorescence artefact?]
COC(=O)c1ccc2c(=O)n(CC3CCCO3)c(SCC(=O)Nc3ccccc3Cl)nc2c1 (centres undefined)	-2	15	-35	57*	81
Cc1nn(-c2ccc(Cl)cc2)c2sc(C(=O)N3CCN(c4ccccn4)CC3)cc12	3	4	10	14	452*
Cc1c(C(=O)N2CCN(c3ccccc3)CC2)sc2ncnc(N3CCN(c4ccccc4)CC3)c12	·	8	·	2	400*[fluorescence artefact?]
COc1ccc(OC)c(CN(CCCN2CCOCC2)S(=O)(=O)c2ccc(NC(C)=O)cc2)c1	1	-4	-2	99*[fluorescence artefact?]	123
O=C(NC(Nc1ncc(S(=O)(=O)c2ccc([N+](=O)[O-])cc2)s1)(C(F)(F)F)C(F)(F)F)c1ccc(Cl)cc1	-5	·	96*	·	·
CCCCSc1nc(SCC(=O)NCc2ccco2)c2c3c(sc2n1)COC(C)(CC)C3 (centres undefined)	-7	·	56	·	·
CCOc1ccc(Cn2nnc(C(=O)Nc3cc(OC)cc(OC)c3)c2N)cc1	0	9	2	18	257*[fluorescence artefact?]
CN(C)c1ccc(-c2nnc(-c3ccc(S(=O)(=O)C(F)F)cc3)o2)cc1	72	24	-29	55*[fluorescence artefact?]	241*
Cc1cc(C(C)(C)C)oc1C(=O)N(CC(=O)NC1CCCC1)Cc1ccccc1Cl	0	·	18	·	·
CCOC(=O)/C=C1\SCC(=O)N1CC(=O)c1ccc[nH]1	·	64*[fluorescence artefact?]	·	87*[fluorescence artefact?]	33
CCOc1ccc(NC(=O)C2=C(C)C(=O)OC23CCC(C)CC3)cc1 (centres undefined)	3	4	6	1	106
SMILES	Mac1 fbg enh	ERb coact inh	Mac1 fbg inh	ERa SRC1 inh	ERa SRC1 pot
O=c1/c(=C/c2ccccn2)sc2nc3ccccc3n12	9	47	57	90*[fluorescence artefact?]	68
O=C(c1ccccc1)N1CCN2C(=O)c3ccccc3C12c1ccc(Cl)cc1 (centres undefined)	-2	-4	9	-5	125
N#CCSc1n[nH]c2nc3c(c(=O)n12)C1(CCCC1)Cc1ccccc1-3	-7	6	78*	15	71
COc1ccc(S(=O)(=O)N(CCCN2CCOCC2)Cc2ccc(OC)c(OC)c2)cc1	-2	1	-8	-9	132
CCNC(=O)CC1C(=O)N(c2ccccc2)C(=O)N1CCc1ccc(OC)cc1 (centres undefined)	-4	-12	6	-16	162
O=C(CCCCn1c(=O)[nH]c2ccccc2c1=O)N1CCN(c2cccc(C(F)(F)F)c2)CC1	0	-1	12	6	106
O=C(Cn1ncn2c(cc3ccccc32)c1=O)NCCC1=CCCCC1	20	-1	-37	5	120
CCc1nnc2sc(-c3ccc(NC(=O)CSc4ccc(Cl)cc4)cc3)nn12	·	-2	·	31	225*[fluorescence artefact?]
Cc1cccc(-n2nnc(C(=O)Nc3ccc(F)cc3)c2N)c1	22	37	1	63*[fluorescence artefact?]	70
CCCC1=NN2C(=N)/C(=C\c3ccc(SCc4ccco4)o3)C(=O)N=C2S1	4	70*	64*	84*[fluorescence artefact?]	61
